IL1B NFkB inh – blocks IL-1B driven NFkB nuclear translocation in HUVEC cells; HUVEC IL-1B NFkB p65 nuclear translocation imaging; inhibition, % at 2 µM; 94,000 compounds, 0.43% hits;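 active = inhibition above about 30% together with a positive call from visual inspection of the well image, limit read from the data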;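 also: nuclear over cytoplasmic p65 intensity ratio measured by imaging; 0% = IL-1B stimulated DMSO wells and 100% = unstimulated DMSO wells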
NFkB transloc pot – enhances IL-1B driven NFkB nuclear translocation | HUVEC IL-1B NFkB p65 nuclear translocation imaging | activation, % at 2 µM | 94,000 compounds, 0.3% hits;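 active = activation above 40%, about the mean plus 3 SD, also judged a hit on visual image review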;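 also: percent activation is computed from the nuclear over cytoplasmic p65 intensity ratio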
Phagocytosis inh – blocks phagocytosis by macrophages; J774A.1 macrophage IgG-bead phagocytosis, imaging; inhibition, % at 5 µM; 110,000 compounds, 0.07% hits;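 active = inhibition above the mean of the plate negative controls plus 5 SD, cut at about 13% in these data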;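 also: phagocytic index as fraction of beads internalized from green versus red external bead signal; plate controls were DMSO negative control for no effect and cytochalasin-D positive control for full effect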
IL1B cytotox – toxic to HUVEC cells under IL-1B stimulation | HUVEC cell count loss, Hoechst imaging, IL-1B stimulated | cell count reduction, % at 2 µM | 94,000 compounds, 0.41% hits;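 active = cell count reduction more than 3 SD above the screen-wide mean, cut at about 70% in these data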;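 also: normalized per plate to untreated control cells as the no-loss baseline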
HUVEC tox TNFa – toxic to HUVEC cells under TNF alpha stimulation | HUVEC TNFalpha-stimulated, Hoechst cell count, imaging | 93,000 compounds, 0.17% hits | cell count reduction, % at 2 µM;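 active = cell count reduction exceeding the screen mean by over 5 SD, scaled to untreated wells per plate, cut at about 78% in these data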;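 also: cells counted after 24 h of TNF alpha exposure following the 1 h pretreatment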
The depositor's hits bear a star; ? = inconclusive; · = no result shown; [ ] = dose if it differs, or a comment. Compounds with a hit are over-represented: about 0.93% of the library has one in this group of screens.

SMILES	IL1B NFkB inh	NFkB transloc pot	Phagocytosis inh	IL1B cytotox	HUVEC tox TNFa
O=C(Nc1ccc(Cl)cc1)C1C2CCC3C(CCC21)C3(Cl)Cl (stereo not given)	13	-13	·	9	0
O=C(Oc1ccc(Cl)c2cccnc12)C12CC3CC(CC(C3)C1)C2	·	·	-7	·	·
O=C(NC(=S)Nc1cc(C(F)(F)F)ccc1Cl)c1ccccc1	79*	-79	·	1	-31
Cc1ccc(/C=C/C2=Cc3c(sc(NC(=O)CSc4n[nH]c(N)n4)c3C#N)C(C)(C)C2)o1	50*	-50	·	-23	-30
CCOC(=O)N1CCC(N2C(=O)c3ccccc3C2Nc2ccccc2)CC1 (stereo not given)	4	-4	0	-18	-6
CCOC(=O)C1CCN(C(=O)c2ccc(Cl)c(Cl)c2)CC1	99*	-99	0	94*	-10
Cc1ccc(Nc2cc(C)nc(N3CCOCC3)n2)c(C)c1	·	·	2	·	·
O=C(CCC(=O)N(CC(=O)NC1CCCC1)C1CCCC1)Nc1ccccn1	-127	127*	1	6	-9
COc1cc(S(=O)(=O)N2CCCCC2)ccc1NC(=O)c1ccccc1Cl	47*	-47	·	-36	-7
CCCNC(=O)CC1Sc2ccccc2NC1=O (stereo not given)	-43	43*	0	-7	·
Cc1ccc(NC(=O)CCn2c(=O)oc3ccccc32)cc1	5	-5	-2	13	-30
CCN(CC)S(=O)(=O)c1ccc(NC(=O)C(C)N(c2ccc(OC)cc2)S(C)(=O)=O)cc1 (stereo not given)	-11	11	-1	-77	100*
Cc1sc2ncn(CCC(=O)O)c(=O)c2c1C	-3	3	0	-19	-38
CCC(Sc1ccc2nnc(-c3ccc(F)cc3)n2n1)C(=O)OC (stereo not given)	3	-3	-1	82*	-12
COc1ccc(OC(C)C(=O)NCc2cccnc2)cc1 (stereo not given)	13	-13	3	93*	-4
CCCCc1c(C)nc2c(OC)cccc2c1SCCC(=O)O	·	·	0	·	·
COc1ccc(S(=O)(=O)N(CC(=O)NC2CC2)c2ccc(C)cc2)cc1OC	2	-2	-1	-18	2
O=C(NC(Cc1c[nH]c2ccccc12)C(=O)O)c1ccco1 (stereo not given)	?	-68	0	1	100*
CCC(CC)n1[nH]c(=O)c2c(C)cc(C)nc21	-5	5	0	-20	81*
CCC(C)n1c(SCC(=O)Nc2cc(C(C)(C)C)nn2-c2ccccc2)nc2ccccc2c1=O (stereo not given)	·	·	-2	·	·
CCN(CC(=O)Nc1cccc(OC)c1)c1ncnc2sc(C)c(C)c12	·	·	-10	·	·
CCCCNC(=S)Nc1ccccc1F	6	-6	9	90*	-22
CCN(CC)C(=O)CSc1nnc(-c2ccccc2)o1	0	0	-1	-4	-5
CCCS(=O)(=O)N1CCC(C(=O)NC2CCCC(C)C2C)CC1 (stereo not given)	-46	46*	0	-14	-12
CCn1c(SCC(=O)N(C(C)C)C(C)C)nnc1-c1cc2ccccc2cc1O	-60	60*	-2	6	11
SMILES	IL1B NFkB inh	NFkB transloc pot	Phagocytosis inh	IL1B cytotox	HUVEC tox TNFa
Cc1cc(C(=O)CSc2n[nH]c(N)n2)c(C)n1-c1ccc2c(c1)OCO2	·	·	-7	·	·
CCn1nc(NC(=O)c2ccccn2)c2cc3cccc(C)c3nc21	-51	51*	0	-14	-26
C=CCNC(=O)Nc1ccc(Cl)cn1	·	·	-4	·	·
CC(=O)Nc1ccc(NC(=O)CSCCc2ccccn2)cc1	49*	-49	0	-7	1
CCCCS(=O)(=O)Nc1ccc(C)cn1	·	·	-12	·	·
COc1ccccc1-n1c(SCC(=O)Nc2cccc3ccccc23)nc(O)cc1=O	-8	8	190*	1	4
CCCOc1ccc(/C(O)=C2/C(=O)C(=O)N(CCOC)C2c2cccnc2)cc1 (stereo not given)	-3	3	-1	-4	80*
NC(=O)C1(N2CCCCC2)CCN(C2CC(=O)N(Cc3cccs3)C2=O)CC1 (stereo not given)	32*	-32	·	9	13
COc1ccc(OC)c(-n2c(-c3ccc(C)cc3)n[nH]c2=S)c1	23	-23	·	88*	6
CS/C(=N\S(=O)(=O)c1cccs1)Nc1ccc(Br)cc1F	·	·	-8	·	·
O=C(O)C1C(C(=O)Nc2ccc(Cl)cc2)C2C=CC1C21CC1 (stereo not given)	-10	10	2	76*	-13
CCCCn1ccnc1C(=O)c1cc(S(=O)(=O)N2CCOCC2)ccc1C	55*	-55	-1	-12	-28
Cc1ccc(-c2nc(NC(=O)c3nn(C)cc3[N+](=O)[O-])sc2C)cc1C	45*	-45	-1	66	36
CCC(c1nnnn1C1CCCC1)N1CCN(Cc2ccccc2)CC1 (stereo not given)	3	-3	·	-15	6
O=C1CC(C(=O)Nc2ccccc2)C2(CCCCC2)O1 (stereo not given)	-9	9	0	7	-22
CCCc1oc(C(=O)O)cc1CN1CCOCC1	32*	-32	1	14	-21
COc1ccc(OC)c(N(CC(=O)Nc2cccnc2)S(=O)(=O)c2ccc(C)cc2)c1	60*	-59	0	2	-44
O=C(NC(=S)Nn1cnnc1)c1cccc(Br)c1	·	·	-2	·	·
O=C(CSc1nnc(-c2ccccc2)o1)OCc1ccccc1	-69	69*	·	-1	-13
S=C(Nc1ccc(N2CCOCC2)cc1)Nc1ccc2nc(-c3ccco3)c(-c3ccco3)nc2c1	45*	-45	0	-3	7
CCCCCCNC(=O)CCCCCNS(=O)(=O)c1ccc(OC)cc1	·	·	-3	·	·
CN(CC(=O)Nc1ccccn1)S(=O)(=O)c1ccc(Cl)cc1	-16	16	·	-20	-7
Cc1cc(S(=O)(=O)Nc2cccc(O)c2)c(C)s1	-16	16	-1	2	-19
COC(=O)C(Cc1ccc(O)cc1)NC(=O)c1ccccc1 (stereo not given)	2	-2	-1	-47	-18
Cc1ccccc1Cn1nc(C)c(NC(=O)c2cc3n(n2)C(C(F)F)CC(C(F)F)N3)c1C (stereo not given)	96*	-96	-1	78*	6
SMILES	IL1B NFkB inh	NFkB transloc pot	Phagocytosis inh	IL1B cytotox	HUVEC tox TNFa
CCCC1=C([O-])C2N=CC=CC2=[N+](c2ccccn2)C1=O (stereo not given)	·	·	3	·	·
COC(=O)c1cc(NCc2ccc3c(c2)OCO3)ccc1N1CCOCC1	6	-6	-3	8	-12
CCNc1nc(Oc2ccc(C(=O)OC)cc2)nc(N(C)C)n1	-8	8	·	11	79*
COC(=O)c1ccc(NC(=O)C2CC2)o1	-13	13	-1	-6	1
COc1ccccc1NC(=S)NC(=O)c1ccc(Cn2cc(Br)cn2)cc1	·	·	-4	·	·
CC1CC(C)(C)CC2(C1)NC(=O)N(CC(=O)NCC(c1ccco1)N1CCCCC1)C2=O (stereo not given)	35*	-35	1	8	-5
CNC(=O)CN(c1cc(C)ccc1OC)S(=O)(=O)c1ccc(C)cc1	4	-4	-1	24	15
CC(CCc1ccccc1)NC(=O)c1cccnc1 (stereo not given)	58*	-58	0	1	-4

Screening results (PubChem BioAssay)
